From PubChem BioAssay AID602 (SRMLSC, 2007)
The campaign covered roughly 85,000 compounds. About 35 (0.04%) were called active.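 How the source made its calls: active means viability drop by adding the cancer drug above about 55%, with treated viability meeting a 40% cutoff (limit read from the data); inactive means the rest, inconclusive results apart.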 This excerpt belongs to a sample that is enriched for actives.

Test: MRP1 drug-resistance reversers in H69AR cells – cell-based, doxorubicin co-treatment, primary screen (AID 602);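 on differential viability (reversal): larger differential means the compound sensitizes cells more to doxorubicin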
Conditions: CellTiter-Glo, 72 h, at 10 µM; for differential viability (reversal): stronger effect = higher value
[1] = H69AR cells + 2 uM doxorubicin, measured here: viability with 2 uM doxorubicin, stronger effect = lower value
[2] = H69AR cells, measured here: cytotoxicity without doxorubicin

| SMILES | differential viability (reversal) (H69AR cells + 2 uM doxorubicin) | viability [1] [%] | viability [2] [%] |
| --- | --- | --- | --- |
| O=C(NCc1ccco1)C1(c2ccc(Cl)cc2)CCCC1 | -5.04% (inactive) | 102 | 96.8 |
| CCOC(=O)C1C(=O)NCC1c1ccccc1 (stereo not drawn) | 1.49% (inactive) | 98.4 | 99.9 |
| Cc1cccc2c(=O)n3c(nc12)CCCCC3 | 7.51% (inactive) | 83.8 | 91.3 |
| CCCC(C)C(=O)Nc1ccc(NC(C)=O)cc1 (stereo not drawn) | 22.1% (inactive) | 80.5 | 103 |
| CCCCN1C(=O)/C(=C2/C=CC=CN2C)SC1=S | 1.69% (inactive) | 88.5 | 90.2 |
| CCN(CC)CCNC(=O)CCCCCn1c(=O)[nH]c2cc(C(=O)OC)ccc2c1=O | 10.3% (inactive) | 91.6 | 102 |
| O=C(Nc1nnc(SCc2ccccc2)s1)c1ccco1 | 5.76% (inactive) | 90.2 | 96 |
| CCCc1nc2scc(-c3ccc(C)cc3)c2c(=O)n1N | -37.7% (inactive) | 83.8 | 46.1 |
| Cc1cc(O)cc(O)c1C(=O)Cc1cnn(-c2ccccc2)c1 | 13% (inactive) | 66.8 | 79.8 |
| Cc1cc(NC(=O)CSc2nc(C(C)C)nc3sc4c(c23)CCC(C)C4)no1 (stereo not drawn) | -2.83% (inactive) | 8.84 | 6.01 |
| Cc1cccc(NC(=O)C2CC(=O)OC23CCCC3)c1 (stereo not drawn) | 6.22% (inactive) | 95.5 | 102 |
| CC(C)(C)c1ccc(C(=O)NNC(=O)Cc2ccccc2)cc1 | 9.15% (inactive) | 85.9 | 95 |
| O=C(/C=C/NNC(=O)c1cccc(Br)c1)c1ccccc1 | -16.9% (inactive) | 78.5 | 61.5 |
| Cc1cnc(NC(=O)C2CCCC2)s1 | -2.44% (inactive) | 100 | 97.7 |
| Cc1csc(OCC(=O)Nc2ccc(C)c(C)c2)n1 | 0.06% (inactive) | 107 | 107 |
| CCC(=O)NC(Nc1cc(C)ccn1)(C(F)(F)F)C(F)(F)F | 7.06% (inactive) | 92 | 99 |
| CS(=O)(=O)N(CC(=O)Nc1ccc(Cl)c(Cl)c1)C1CCCCC1 | -18.2% (inactive) | 34.8 | 16.6 |
| Cc1ccc(-n2ncc3c(=O)n(-c4ccc(C)c(C)c4)c(-c4ccco4)nc32)cc1 | -39.7% (inactive) | 71 | 31.3 |
| CCCC(=O)C1CCN(Cc2ccccc2)CC1 | 1.73% (inactive) | 91.3 | 93 |
| Cc1ccc(SCCC(=O)OCC(=O)Nc2ncc(Cl)cc2Cl)cc1 | 6.94% (inactive) | 72.7 | 79.6 |
| COc1ccc(NC(=O)Nc2ccc3nc(C)c(C)nc3c2)cc1 | 5.42% (inactive) | 85.3 | 90.7 |
| COC(=O)c1sccc1NC(=O)CCC1CCCC1 | 11.8% (inactive) | 81.7 | 93.5 |
| CC(C)(C)NC(=O)Cn1c(SCC(=O)Nc2nccs2)nc2ccccc21 | 7.96% (inactive) | 84.5 | 92.5 |
| Nn1c(SCC(=O)NC2CCCC2)nnc1-c1ccccc1F | 13.3% (inactive) | 88.7 | 102 |
| COc1cccc(N(CC(=O)NCCSc2ccccn2)S(C)(=O)=O)c1 | 3.02% (inactive) | 92.5 | 95.5 |
| O=C(CCS(=O)(=O)c1cccc2nsnc12)N1CCN(c2ccccc2F)CC1 | 10.9% (inactive) | 80 | 91 |

| SMILES | differential viability (reversal) (H69AR cells + 2 uM doxorubicin) | viability [1] [%] | viability [2] [%] |
| --- | --- | --- | --- |
| CCCc1nc(NCc2ccc3c(c2)OCO3)c2nnn(Cc3ccccc3Cl)c2n1 | 1.6% (inactive) | 23 | 24.6 |
| Cc1cc(C(=O)Nc2ccccc2N2CCOCC2)c2ccccc2n1 | -7.84% (inactive) | 75.7 | 67.9 |
| CCOc1nc(NCCN2CCOCC2)nc(Nc2ccc(C)cc2)n1 | 15.7% (inactive) | 76.1 | 91.8 |
| O=C(CCN1C(=O)c2ccccc2C1=O)Nc1cccc(F)c1 | 0% (inactive) | 98.2 | 98.2 |
| O=C(NCCOc1ccccc1)c1ccccc1 | -3.69% (inactive) | 95.1 | 91.4 |
| CCCC1NC(=O)NC(C)=C1C(=O)OCC (stereo not drawn) | 2.9% (inactive) | 96.9 | 99.8 |
| O=C(CSc1nnc(-c2cccnc2)n1CCc1ccccc1)NCc1ccccc1 | 20.9% (inactive) | 68.7 | 89.6 |
| CC/C(O)=N\S(=O)(=O)c1ccc(N=NN(C)C)cc1 | -1% (inactive) | 86.7 | 85.7 |
| CCN(c1ccccc1)S(=O)(=O)c1ccc(NC(=O)C(C)(C)C)cc1 | -29.8% (inactive) | 64.7 | 34.8 |
| CCOc1c(Br)cc(/C=C2\C(=O)N(CCC#N)N=C2C)cc1OC | -46.8% (inactive) | 73 | 26.2 |
| CCOC(=O)N1CCC(Nc2c(NCCCN3CCN(CC)CC3)c(=O)c2=O)CC1 | 2.1% (inactive) | 109 | 112 |
| CCc1c(C)sc(NC(=O)c2cccs2)c1C(N)=O | 4.09% (inactive) | 95.6 | 99.7 |
| CCc1ccc(CNC(=O)C2CC(=O)N(CCc3ccc(C)cc3)C2)cc1 (stereo not drawn) | 1.99% (inactive) | 97.6 | 99.5 |
| COC(=O)/C(NC(C)=O)=C(\C)c1ccc(Cl)cc1 | -15.7% (inactive) | 118 | 102 |
| O=c1cc(CN2CCN(c3cccc(Cl)c3)CC2)c2cc3c(cc2o1)CCCC3 | 36.9% (inactive) | 82.6 | 120 |
| CCNCCC(=O)N1c2ccccc2Sc2ccc(NC(=O)OCC)cc21 | 8.86% (inactive) | 69.7 | 78.6 |
| CCCNC(=O)c1ccccc1NC(=O)CSCc1ccc(OC)cc1 | 16.1% (inactive) | 67.8 | 83.9 |
| COc1ccc(CNC(=O)CCn2cccc2)cc1 | -1.19% (inactive) | 100 | 98.9 |
| COC(=O)CCSc1cc([N+](=O)[O-])cc2c1c(C1OCCS1)nn2-c1ccccc1 (stereo not drawn) | -2.64% (inactive) | 101 | 98.2 |
| Cc1nnc(SCC(=O)Nc2ncc3c(n2)CC(C)(C)CC3=O)s1 | 16.1% (inactive) | 79.2 | 95.3 |
| O=C(COC(=O)c1n[nH]c2ccccc12)NCc1ccccc1 | 1.28% (inactive) | 95.4 | 96.7 |
| CCOC(=O)c1c(N)sc(C(C)=O)c1C | 11.1% (inactive) | 81.7 | 92.8 |
| CC(=O)NC1(c2cccc(F)c2)CCN(CC(=O)NC(C)C)CC1 | -7.86% (inactive) | 90.6 | 82.8 |
| COc1ccc(-n2c(C)csc2=S)cc1 | -2.75% (inactive) | 89.3 | 86.6 |
| COc1ccc(C(C#N)N2N=C(C)CC2(C)C)cc1 (stereo not drawn) | 15.2% (inactive) | 89.1 | 104 |
| COC(=O)c1ccc(Sc2ccc(F)cc2)c(N)c1 | 11.2% (inactive) | 97.4 | 109 |

| SMILES | differential viability (reversal) (H69AR cells + 2 uM doxorubicin) | viability [1] [%] | viability [2] [%] |
| --- | --- | --- | --- |
| Cc1cccn2c(=O)c(/C=C(\C#N)S(=O)(=O)c3ccc(Cl)cc3)c(N3CCC(C(N)=O)CC3)nc12 | -6.85% (inactive) | 89 | 82.2 |
| CCC(C)(C)n1nnnc1CN1CCN(c2nc3ccc(C)cc3cc2C#N)CC1 | 0.16% (inactive) | 81.3 | 81.4 |
| COc1ccc(NC(=O)C2C3C=CC(C3)C2C(=O)NCc2ccccn2)c(OC)c1 (stereo not drawn) | 48.3% (inactive) | 44.7 | 93.1 |
| CCOc1ccc2c(c1)C(c1ccc(C)cc1)=NNC(c1ccc(C)cc1)=N2 | -43% (inactive) | 64 | 21 |
| Cc1[nH]n(-c2ccc([N+](=O)[O-])cc2)c(=O)c1C=NCCN1CCN(C(=O)c2ccccc2F)CC1 | -1.07% (inactive) | 40.5 | 39.4 |
| CCOC(=O)C(C)Sc1nc2ccccc2c(=O)n1CC1CCCCC1 (stereo not drawn) | 7.81% (inactive) | 74.6 | 82.4 |
| O=S(=O)(Nc1ccc(Oc2ncccn2)c(Cl)c1)c1ccc(F)cc1 | 4.78% (inactive) | 88.8 | 93.6 |
| CC(c1ccco1)N(C(=O)Nc1ccccc1)C1CCCCC1 (stereo not drawn) | 8.57% (inactive) | 69.1 | 77.7 |
| O=C(c1ccc2c(c1)OCO2)N1CCN(C(=O)c2ccco2)CC1 | 18.9% (inactive) | 73 | 91.9 |
| Cc1ccc(CN(N=Nc2nonc2N)c2nonc2N)c(C)c1 | 2.63% (inactive) | 76.9 | 79.6 |
| O=C(c1ccc(Cl)c(Cl)c1)N1CCCC1 | -4.92% (inactive) | 100 | 95.3 |
| CCSc1ccccc1C(=O)NCc1ccc(OC)cc1 | 7.76% (inactive) | 84.9 | 92.6 |
| CC1(C)COC(c2cccn2Cc2ccccc2Cl)=N1 | 13.1% (inactive) | 90.7 | 104 |
| CC(CO)N1CCS(=O)(=O)CC1 (stereo not drawn) | 9.77% (inactive) | 83.8 | 93.6 |
| CCCc1nc2sc3c(c2c(=O)n1NC(=O)CCCl)CCCC3 | 11.4% (inactive) | 24.6 | 36 |
| Cc1ccc(-n2c(SCC(=O)NCc3ccc4c(c3)OCO4)nnc2-c2cccnc2)c(C)c1 | -22.4% (inactive) | 57.5 | 35.1 |
| Cc1cc(C)c(NC(=O)CN2CCOCCOCCOCCOCC2)c(C)c1 | 8.19% (inactive) | 89 | 97.2 |
| O=C(Nc1ccc(F)c(Cl)c1)C1CCN(S(=O)(=O)c2cccnc2)CC1 | 1.44% (inactive) | 70.3 | 71.8 |
| CS(=O)(=O)N(CC(O)Cn1c2ccccc2c2ccccc21)c1cccc2ccccc12 (stereo not drawn) | -10.3% (inactive) | 12 | 1.71 |
| N=c1c2c3c(sc2nc2n1CCCCC2)CCCC3 | 9.08% (inactive) | 75.2 | 84.3 |
| Cc1ccccc1N1CCN(CCCOc2ccc3c(C)cc(=O)oc3c2)CC1 | -14.1% (inactive) | 72.8 | 58.7 |
| CC(=O)c1cccc(NC(=O)N2CCCC2C(=O)NCCc2ccccc2)c1 (stereo not drawn) | 1.66% (inactive) | 89.9 | 91.5 |
| CCOC(=O)/C(C#N)=C\c1c(C)cc(C)c(COC(C)=O)c1C | 5.79% (inactive) | 89.3 | 95.1 |
| CCOC(=O)C1=C(CSc2nnnn2C)N(C)C(=O)NC1c1ccccc1 (stereo not drawn) | 12.1% (inactive) | 81 | 93.1 |
